Source: PubChem BioAssay (Tox21)
Records with an inconclusive call do not appear. Activity calls are given as the source filed them. Unless noted, the call rests on the fitted dose curve; in most records, active means well fitted curve in the direction sought with a large enough effect in the repeat runs; inconclusive means weak or mixed curves; inactive means no such curve, though single readings can be large; an effect the other way counts as inactive or inconclusive.

Assays:
[1] = qHTS assay to identify small molecule antagonists of the estrogen receptor beta (ER-beta) signaling pathway - cell viability counter screen (AID 1259382);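 further: HEK293T cells carrying ER-beta-UAS-bla reporter stimulated with estradiol; series mostly up to about 92 µM; nearly all actives have a fitted effect of over 55% in size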
Method in brief: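 Viability is scored by CellTiter-Glo luminescence (30 min, room temperature) in ER-beta-UAS-bla HEK293T wells already read for reporter fluorescence. Compound exposure lasts 16 hr at 37C alongside 1nM 17-beta-estradiol in charcoal-stripped serum medium.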

[2] = qHTS assay to identify small molecule agonists of the estrogen receptor alpha (ER-alpha) signaling pathway in the presence of an antagonist - cell viability counter screen (AID 1259386);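 further: series mostly up to about 92 µM; cells exposed to compounds for 22 h at 37 °C before the viability read; nearly all actives have a fitted effect of over 30% in size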
Method in brief: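 In this counter screen, compound effects on VM7Luc4E2 viability were tested in the presence of the antagonist ICI-182,780 at 10.0nM final. Compounds were dosed at 15 concentrations, exposure lasted 22hr, and the CellTiter-Fluor signal was read.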

[3] = molecular target: Progesterone receptor (Homo sapiens) (UniProt P06401); assay: qHTS assay to identify small molecule agonists of the progesterone receptor (PR) signaling pathway (AID 1346784; calls by dose curve; further: nearly all actives have a fitted effect of over 30% in size)
Progesterone receptor (Homo sapiens), sequence (P06401 whole entry, looked up): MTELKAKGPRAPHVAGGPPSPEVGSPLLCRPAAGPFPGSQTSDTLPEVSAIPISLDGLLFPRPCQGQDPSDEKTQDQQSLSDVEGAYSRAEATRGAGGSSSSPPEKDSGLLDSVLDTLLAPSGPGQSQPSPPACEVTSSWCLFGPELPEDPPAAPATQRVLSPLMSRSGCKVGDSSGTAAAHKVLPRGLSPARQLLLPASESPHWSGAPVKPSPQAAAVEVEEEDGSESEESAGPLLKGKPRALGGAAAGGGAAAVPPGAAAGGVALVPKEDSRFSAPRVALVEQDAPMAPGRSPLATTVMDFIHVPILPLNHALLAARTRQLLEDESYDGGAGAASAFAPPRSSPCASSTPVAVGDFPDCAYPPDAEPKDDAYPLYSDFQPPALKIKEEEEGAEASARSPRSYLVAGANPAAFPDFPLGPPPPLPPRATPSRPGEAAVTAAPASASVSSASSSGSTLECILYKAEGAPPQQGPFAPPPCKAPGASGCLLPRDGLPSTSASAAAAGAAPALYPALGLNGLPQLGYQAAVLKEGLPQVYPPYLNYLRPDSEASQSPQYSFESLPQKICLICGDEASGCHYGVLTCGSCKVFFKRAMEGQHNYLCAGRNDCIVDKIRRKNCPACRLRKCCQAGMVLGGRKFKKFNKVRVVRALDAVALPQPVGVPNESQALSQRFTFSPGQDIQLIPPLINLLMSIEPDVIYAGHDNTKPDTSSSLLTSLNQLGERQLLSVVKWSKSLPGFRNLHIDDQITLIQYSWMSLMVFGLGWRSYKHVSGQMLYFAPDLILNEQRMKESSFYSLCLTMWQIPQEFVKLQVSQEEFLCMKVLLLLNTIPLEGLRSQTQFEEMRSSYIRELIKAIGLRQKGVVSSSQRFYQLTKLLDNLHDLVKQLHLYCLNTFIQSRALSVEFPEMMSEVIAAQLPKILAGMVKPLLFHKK
Method in brief: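 Beta-lactamase reporter read-out: after 16 hr compound treatment at 37C and a further 2 hr at room temperature with LiveBLAzer B/G FRET substrate, fluorescence was measured in PR-UAS-bla HEK 293T cells grown in 2% charcoal-stripped serum.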

[4] = molecular target: Progesterone receptor (Homo sapiens) (UniProt P06401); assay: qHTS assay to identify small molecule antagonists of the progesterone receptor (PR) signaling pathway (AID 1346795; active means well fitted inhibition curve with a large enough effect in the signal ratio in the repeat runs, not every such curve was filed as active; the % refers to the signal ratio; further: potency means the concentration at half of the fitted maximal effect)
Method in brief: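 Read-out is fluorescence from the LiveBLAzer B/G FRET substrate, cleaved by a UAS-controlled beta-lactamase in PR-UAS-bla HEK293T cells after 16 hr exposure to compound plus 1 nM promegestone (final), followed by 2 hr at room temperature.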

[5] = qHTS assay to identify small molecule antagonists of the progesterone receptor (PR) signaling pathway - cell viability counter screen (AID 1346798);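 further: HEK293T PR-UAS-bla cells stimulated with the agonist R5020; series mostly up to about 92 µM; nearly all actives have a fitted effect of over 50% in size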
Method in brief: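 HEK293T PR-UAS-bla, 2% charcoal-stripped FBS; 4 hr pre-plate; cpd + R5020, 16 h 37C; LiveBLAzer read first; then CellTiter-Glo 30 min RT, luminescence.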

[6] = qHTS assay to identify small molecule agonists of the progesterone receptor (PR) signaling pathway - cell viability counter screen (AID 1346799; calls by dose curve; further: nearly all actives have a fitted effect of over 45% in size)
Method in brief: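 Luminescence from CellTiter-Glo, added after the beta-lactamase FRET read in the same wells, gave cytotoxicity in PR-UAS-bla HEK293T cells treated with compounds for 16 hr at 37C.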

[7] = qHTS assay to identify small molecule antagonists of the TGF-beta/Smad signaling pathway - cell viability counter screen (AID 1346824); further: nearly all actives have a fitted effect of over 50% in size
Method in brief: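 Cytotoxicity counter-screen run in the same wells as the beta-lactamase Smad reporter read: CellTiter-Glo luminescence after 30 min at room temperature. HEK 293T SBE-bla cells had 5 hr compound exposure at 37 C with TGF-beta1 (0.25 ng/mL stock).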

[8] = qHTS assay to identify small molecule agonists of the TGF-beta/Smad signaling pathway - cell viability counter screen (AID 1346829); further: top concentration of the series differs between compounds; nearly all actives have a fitted effect of over 45% in size
Method in brief: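 Here the cytotoxicity of library compounds is measured in SBE-bla HEK 293T cells treated for 5 hr, using CellTiter-Glo added to wells already read for the beta-lactamase reporter.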

[9] = qHTS assay to identify small molecule agonists of the TGF-beta/Smad signaling pathway (AID 1346859; active means well fitted activation curve with a large enough effect in the signal ratio in the repeat runs, not every such curve was filed as active; the % refers to the signal ratio; further: series mostly up to about 77 µM)
Method in brief: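 SBE-bla HEK 293T, 4,000 cells/well, plated o/n; cpd in DMSO, 5 hr, 37 C/5% CO2; B/G FRET substrate 2 hr RT; ex 405, em 460/530 nm.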

[10] = molecular target: Thyrotropin-releasing hormone receptor (Homo sapiens) (UniProt P34981); assay: qHTS assay to identify small molecule antagonists of the thyrotropin-releasing hormone receptor (TRHR) signaling pathway (AID 1346877; active means well fitted inhibition curve with a large enough effect in the repeat runs, not every such curve was filed as active; further: series mostly up to about 51 µM)
Thyrotropin-releasing hormone receptor (Homo sapiens), sequence (P34981 whole entry, looked up): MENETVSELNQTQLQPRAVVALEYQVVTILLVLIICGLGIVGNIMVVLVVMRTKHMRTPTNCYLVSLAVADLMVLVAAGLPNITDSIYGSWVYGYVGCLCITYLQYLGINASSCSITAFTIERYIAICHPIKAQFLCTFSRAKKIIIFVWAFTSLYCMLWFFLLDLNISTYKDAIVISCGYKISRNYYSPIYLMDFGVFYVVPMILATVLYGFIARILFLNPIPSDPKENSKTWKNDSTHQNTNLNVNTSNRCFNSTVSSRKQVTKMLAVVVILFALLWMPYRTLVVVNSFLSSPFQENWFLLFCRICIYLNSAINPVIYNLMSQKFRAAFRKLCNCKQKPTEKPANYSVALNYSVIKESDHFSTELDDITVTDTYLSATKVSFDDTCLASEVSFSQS
Method in brief: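 Kinetic fluorescence (3 min, 1 s resolution) following stimulation with TRH at 1 nM final; HEK293 cells bearing human TRHR; 5 min compound preincubation at RT; concentration-response over 15 points, triplicates.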

[11] = molecular target: Thyrotropin-releasing hormone receptor (Homo sapiens) (UniProt P34981); assay: qHTS assay to identify small molecule agonists of the thyrotropin-releasing hormone receptor (TRHR) signaling pathway (AID 1346891; calls by dose curve; further: series mostly up to about 58 µM)
Method in brief: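 Intracellular calcium rise, read as fluorescence every second for 3 min, served as the agonist signal in dye-loaded HEK293 cells expressing TRHR; each compound ran at 15 concentrations in triplicate.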

[12] = Human pregnane X receptor (PXR) small molecule agonists, qHTS cell viability counter screen (AID 1346977); further: nearly all actives have a fitted effect of over 50% in size
Method in brief: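 PXR-Luc HepG2, 2,000 cells/well, 5% charcoal-stripped FBS; 5hr settle; cpd 24hr, 37C/5% CO2; CellTiter-Fluor at 23hr, read 1hr later (fluorescence).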

[13] = Caspase-3/7 induction in HepG2 cells by small molecules, qHTS assay (AID 1346978); further: nearly all actives have a fitted effect of over 15% in size
Method in brief: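 Caspase-3/7 induction was measured by Caspase-Glo 3/7 luminescence (30 min, room temperature) after a 17 hr compound exposure of wild-type HepG2 cells seeded at 2,000 per well and pre-incubated 5 hr.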

[14] = Caspase-3/7 induction in CHO-K1 cells by small molecules, qHTS cell viability counter screen (AID 1346979); further: nearly all actives have a fitted effect of over 35% in size
Method in brief: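 Cells (CHO-K1, wild type) are plated at 1,500 per well and incubated 5hr. Test compounds in DMSO are then pinned in, followed by 16hr at 37C and 5% CO2. Viability is read by CellTiter-Fluor fluorescence after 1hr.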

[15] = Caspase-3/7 induction in CHO-K1 cells by small molecules, qHTS assay (AID 1346980); further: nearly all actives have a fitted effect of over 15% in size
Method in brief: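 Luminescent Caspase-Glo 3/7 read (30min, room temperature) quantified apoptosis induction. Cells were wild-type CHO-K1, treated with compound for 17hr at 37 C and 5% CO2.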

[16] = Caspase-3/7 induction in HepG2 cells by small molecules, qHTS cell viability counter screen (AID 1346981); further: series mostly up to about 92 µM; nearly all actives have a fitted effect of over 30% in size
Method in brief: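 In this quantitative HTS counter screen, compounds delivered in DMSO were left on unmodified HepG2 cells for 16 hr at 37 C. Viability was then determined fluorometrically with CellTiter-Fluor, in parallel with caspase-3/7 induction in the same wells.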

[17] = molecular target: Nuclear receptor subfamily 1 group I member 2 (Homo sapiens) (UniProt O75469); assay: Human pregnane X receptor (PXR) small molecule agonists, qHTS assay (AID 1346982); further: nearly all actives have a fitted effect of over 35% in size; further: potency means the concentration at half of the fitted maximal effect
Nuclear receptor subfamily 1 group I member 2 (Homo sapiens), sequence (O75469 whole entry, looked up): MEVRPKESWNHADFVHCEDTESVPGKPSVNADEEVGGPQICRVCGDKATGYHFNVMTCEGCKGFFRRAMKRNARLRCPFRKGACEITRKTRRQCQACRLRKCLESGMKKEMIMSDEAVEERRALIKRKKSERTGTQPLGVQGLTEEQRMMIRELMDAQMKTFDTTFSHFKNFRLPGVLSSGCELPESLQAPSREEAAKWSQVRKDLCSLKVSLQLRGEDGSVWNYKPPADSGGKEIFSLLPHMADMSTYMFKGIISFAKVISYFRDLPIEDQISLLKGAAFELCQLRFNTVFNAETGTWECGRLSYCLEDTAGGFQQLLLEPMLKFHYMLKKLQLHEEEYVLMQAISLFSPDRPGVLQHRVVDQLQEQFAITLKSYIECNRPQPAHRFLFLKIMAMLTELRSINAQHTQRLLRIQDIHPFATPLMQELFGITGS
Method in brief: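 Reporter HepG2 cells expressing PXR-Luc are cultured in charcoal-stripped FBS (5%), treated with compounds for 24 hr at 37 C, and assayed by ONE-Glo luminescence after 30 min at room temperature.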

[18] = molecular target: Thyrotropin receptor (Homo sapiens) (UniProt P16473); assay: qHTS assay to identify small molecule antagonists of the thyroid stimulating hormone receptor (TSHR) signaling pathway (AID 1259385; calls by dose curve; further: nearly all actives have a fitted effect of over 20% in size)
Thyrotropin receptor (Homo sapiens), sequence (P16473 whole entry, looked up): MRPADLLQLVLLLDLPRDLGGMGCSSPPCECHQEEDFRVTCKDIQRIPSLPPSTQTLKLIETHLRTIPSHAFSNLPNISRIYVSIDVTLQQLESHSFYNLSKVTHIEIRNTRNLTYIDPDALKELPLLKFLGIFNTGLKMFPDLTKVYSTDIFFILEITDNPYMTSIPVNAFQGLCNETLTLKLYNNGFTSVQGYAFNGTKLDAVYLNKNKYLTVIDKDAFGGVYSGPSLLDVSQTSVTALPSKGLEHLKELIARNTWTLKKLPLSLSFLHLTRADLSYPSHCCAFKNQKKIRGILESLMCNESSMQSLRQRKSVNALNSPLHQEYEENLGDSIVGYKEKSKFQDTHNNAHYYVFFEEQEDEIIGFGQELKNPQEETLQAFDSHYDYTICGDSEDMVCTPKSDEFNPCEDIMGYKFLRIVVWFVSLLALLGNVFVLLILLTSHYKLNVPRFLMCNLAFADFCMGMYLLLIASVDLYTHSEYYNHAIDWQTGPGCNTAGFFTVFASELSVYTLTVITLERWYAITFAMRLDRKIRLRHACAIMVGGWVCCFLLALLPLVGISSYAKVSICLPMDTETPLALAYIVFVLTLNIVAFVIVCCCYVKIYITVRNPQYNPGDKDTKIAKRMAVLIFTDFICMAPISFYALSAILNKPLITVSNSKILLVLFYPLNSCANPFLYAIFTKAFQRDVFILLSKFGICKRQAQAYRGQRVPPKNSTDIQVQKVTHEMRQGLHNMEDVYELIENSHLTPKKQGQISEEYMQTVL
Method in brief: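 Antagonist mode: compound-treated TSHR-expressing HEK293 cells were stimulated with 1.5 ng/mL TSH (final) in presence of Ro20-1724 for 30 min at RT. HTRF cAMP detection after 1 h; each compound tested at 15 concentrations, triplicate.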

[19] = molecular target: Estrogen receptor (Homo sapiens) (UniProt P03372); assay: qHTS assay to identify small molecule agonists of the estrogen receptor alpha (ER-alpha) signaling pathway in the presence of an antagonist (AID 1259383; calls by dose curve; further: top concentration of the series differs between compounds; nearly all actives have a fitted effect of over 15% in size)
Estrogen receptor (Homo sapiens), sequence (P03372 whole entry, looked up): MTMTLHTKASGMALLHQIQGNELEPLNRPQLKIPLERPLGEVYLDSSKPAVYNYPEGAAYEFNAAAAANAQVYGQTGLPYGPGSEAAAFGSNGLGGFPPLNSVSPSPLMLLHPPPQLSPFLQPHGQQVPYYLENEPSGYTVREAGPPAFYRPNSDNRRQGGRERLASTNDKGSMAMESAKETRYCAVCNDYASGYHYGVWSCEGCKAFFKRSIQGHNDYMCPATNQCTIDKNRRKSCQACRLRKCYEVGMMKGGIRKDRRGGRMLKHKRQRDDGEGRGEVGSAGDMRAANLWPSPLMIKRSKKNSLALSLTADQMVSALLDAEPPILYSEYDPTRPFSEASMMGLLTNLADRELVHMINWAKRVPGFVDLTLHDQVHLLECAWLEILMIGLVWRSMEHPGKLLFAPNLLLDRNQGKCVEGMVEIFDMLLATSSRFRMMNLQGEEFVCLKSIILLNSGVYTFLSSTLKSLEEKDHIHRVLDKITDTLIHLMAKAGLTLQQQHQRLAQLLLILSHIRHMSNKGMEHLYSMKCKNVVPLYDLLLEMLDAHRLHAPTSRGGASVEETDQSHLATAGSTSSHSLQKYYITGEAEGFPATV
Method in brief: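 Readout was ERE-driven luciferase luminescence in VM7Luc4E2 cells, which express full-length ER-alpha endogenously. Compounds were tested at 15 concentrations for 22hr alongside 10.0nM ICI-182,780 (final concentration).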

[20] = qHTS assay to identify small molecule agonists or antagonists of the thyroid stimulating hormone receptor (TSHR) signaling pathway - wild type cell line counter screen (AID 1259384; calls by dose curve)
Method in brief: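 Counter screen in untransfected Hek293: compounds (15-point titration, triplicate) plus phosphodiesterase inhibitor Ro20-1724 added after 18 h plating; 30 min RT. Intracellular cAMP via competitive d2/cryptate immunoassay, 1 h incubation.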
On the % scale 0 is the no-effect control and ±100 the full control effect.

COc1cc(OC)cc(OC)c1
inactive: outcome [1] | outcome [2] | Potency [3] | Potency [4] | outcome [5] | Potency [6] | outcome [7] | outcome [8] | outcome [9] | outcome [10] | Potency [11] | outcome [12] | outcome [13] | Potency [14] | outcome [15] | outcome [16] | Potency [17]

CC[N+](C)(CC)CC
inactive: outcome [1] | outcome [2] | Potency [3] | Potency [4] | Potency [6] | outcome [7] | outcome [8] | outcome [9] | outcome [10] | Potency [11] | outcome [12] | outcome [13] | outcome [15] | outcome [16] | Potency [17]

COc1ccc2cc(CCC(C)=O)ccc2c1
active: Potency [4] 13.3 µM | Potency [17] 10.6 µM
inactive: outcome [1] | outcome [18] | Potency [3] | outcome [5] | outcome [7] | outcome [8] | outcome [9] | outcome [12] | outcome [13] | Potency [14] | outcome [15] | outcome [16]

CC/C=C/CCCCCCCCCCOC(C)=O
inactive: outcome [1] | outcome [18] | outcome [2] | Potency [3] | Potency [4] | outcome [5] | outcome [7] | outcome [8] | outcome [9] | outcome [12] | outcome [13] | Potency [14] | outcome [15] | outcome [16]

COc1cc2nc(N3CCN(C(=O)C4CCCO4)CC3)nc(N)c2cc1OC (stereo unspecified)
inactive: outcome [1] | outcome [2] | outcome [5] | Potency [6] | outcome [7] | outcome [8] | outcome [9] | outcome [10] | outcome [12] | outcome [13] | Potency [14] | outcome [15] | outcome [16]

NC[C@H]1O[C@H](O[C@H]2[C@H](O)[C@@H](O[C@H]3O[C@H](CO)[C@@H](O)[C@H](N)[C@H]3O)[C@H](N)C[C@@H]2N)[C@H](N)[C@@H](O)[C@@H]1O
inactive: activity change, negative = cytotoxicity [1] 7.91% [at 19 µM] | activity change, negative = inhibition [18] 4.59% [at 19 µM] | activity change, negative = cytotoxicity [2] 10% [at 19 µM] | activation [3] -1.56% [at 19 µM] | activity change, negative = inhibition [4] 11.8% [at 18.9 µM] | activity change, negative = cytotoxicity [6] 1.42% [at 19 µM] | viability change, negative = cytotoxic [7] 6.71% [at 15.8 µM] | activation [9] 3.2% [at 15.8 µM] | activity, negative = inhibition [10] -3.11% [at 10.5 µM] | activation [11] -0.0664% [at 11.8 µM] | activity change, negative = cytotoxicity [12] 11% [at 19 µM] | caspase activation [13] -1.91% [at 19 µM] | activity change, negative = cytotoxicity [14] 1.7% [at 19 µM] | caspase-3/7 activation [15] -0.57% [at 19 µM] | activity change, negative = cytotoxicity [16] 0.336% [at 19 µM] | activation [17] -6.93% [at 19 µM]

Nc1ccc(C(=O)NCC(=O)O)cc1
inactive: outcome [1] | Potency [3] | Potency [4] | Potency [6] | outcome [7] | outcome [9] | outcome [12] | outcome [13] | Potency [14] | outcome [15] | outcome [16] | Potency [17]

CC1(C)C(=O)C(C)(C)C1=O
inactive: outcome [1] | outcome [2] | Potency [3] | Potency [4] | outcome [5] | Potency [6] | outcome [7] | outcome [8] | outcome [9] | outcome [10] | Potency [11] | outcome [12] | outcome [13] | outcome [15] | outcome [16] | Potency [17]

C=CC(=O)OCCOCCOCC
inactive: outcome [1] | outcome [2] | Potency [3] | Potency [6] | outcome [7] | outcome [8] | outcome [9] | outcome [12] | outcome [13] | outcome [15] | outcome [16] | Potency [17]

O=C1CCCc2c(O)cccc21
inactive: outcome [1] | outcome [2] | Potency [3] | Potency [4] | outcome [5] | outcome [7] | outcome [8] | outcome [9] | outcome [12] | outcome [13] | Potency [14] | outcome [15] | outcome [16] | Potency [17]

COC(=O)c1ccccc1Cl
inactive: outcome [1] | outcome [2] | Potency [4] | outcome [7] | outcome [8] | outcome [9] | outcome [10] | Potency [11] | outcome [12] | outcome [13] | Potency [14] | outcome [15] | outcome [16] | Potency [17]

CN(C)CCC[C@@]1(c2ccc(F)cc2)OCc2cc(C#N)ccc21
inactive: Potency [19] | outcome [20] | outcome [18] | Potency [3] | Potency [4] | outcome [7] | outcome [8] | outcome [9] | outcome [10] | outcome [13] | Potency [14] | outcome [15] | outcome [16] | Potency [17]
